# Out of some 5,500 compounds screened, about 2,000 (36%) were called active. Another 18% or so got no clear call; they are omitted. Some of the results follow. Values without a mark were called inactive. Cut-off read from the data, not from the text of the source: active = normalized growth mostly below about 0.91 (no sharp cut-off); inconclusive = no clear call, values can overlap the other calls; inactive = mostly above about 0.92.
# Assay: chemical genetic growth profiling, strain panel (AID 1159580);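 note: tested at 20 µM; growth read once vehicle control cultures reached saturation at 30 °C; 1 = growth at the plate median or of vehicle wells; lower values mean less growth of the strain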
# Details: S. cerevisiae deletion strains, growth OD
# [1] = locus YAL040C, strain CLN3, active compounds read low
# [2] = locus YCL061C, strain MRC1 (second series), active compounds read low
# [3] = locus YDR363W, strain ESC2, active compounds read low
# [4] = locus YER002W, strain NOP16, active compounds read low
# [5] = locus YNL175C, strain NOP13, active compounds read low
# [6] = locus YNL197C, strain WHI3, active compounds read low
# [7] = locus YNL224C, strain SQS1, active compounds read low
# [8] = locus YOR083W, strain WHI5 (second series), active compounds read low
# [9] = locus YPL241C, strain CIN2, active compounds read low
# [10] = locus YGR078C, strain PAC10, active compounds read low
structure (smiles),measurement,setting,value
COc1cc(C(O)CO)ccc1OS(=O)(=O)O (stereo not drawn),normalized growth,[1],0.981
same,normalized growth,[2],1
same,normalized growth,[3],0.994
same,normalized growth,[4],0.991
same,normalized growth,"locus YGR229C, strain SMI1, active compounds read low",1.01
same,normalized growth,[5],0.998
same,normalized growth,[6],1
same,normalized growth,[7],1.01
same,normalized growth,"locus YNL322C, strain KRE1, active compounds read low",1.01
same,normalized growth,[8],1.05
same,normalized growth,[9],0.996
C1COC(NC(C2CC2)C2CC2)=N1,normalized growth,[1],1.01
same,normalized growth,[2],0.997
same,normalized growth,[3],1.01
same,normalized growth,[4],0.995
same,normalized growth,[10],0.997
same,normalized growth,"locus YMR307W, strain GAS1, active compounds read low",0.956
same,normalized growth,[5],1.01
same,normalized growth,[6],0.997
same,normalized growth,[7],0.999
same,normalized growth,[8],1.01
CSc1nc(N)c2ncn([C@@H]3O[C@H](COP(=O)(O)OP(=O)(O)OP(=O)(O)O)[C@H](O)C3O)c2n1 (stereo partly drawn),normalized growth,[1],0.978
same,normalized growth,"locus YDR150W, strain NUM1, active compounds read low",1.03
same,normalized growth,[4],0.998
same,normalized growth,[10],0.981
same,normalized growth,"locus YMR263W, strain SAP30, active compounds read low",1
same,normalized growth,"locus YNL153C, strain GIM3, active compounds read low",1.01
same,normalized growth,[5],0.986
same,normalized growth,[6],0.979
same,normalized growth,[7],0.967
same,normalized growth,[8],1
same,normalized growth,[9],1.01
COc1cc(Br)cc(C=Nc2ccc(Sc3ccccc3)nc2Sc2ccccc2)c1O,normalized growth,"locus YAR019C, strain CDC15, active compounds read low",0.968
same,normalized growth,"locus YBL105C, strain PKC1, active compounds read low",0.976
same,normalized growth,"locus YBR135W, strain CKS1, active compounds read low",0.96
same,normalized growth,"locus YBR136W, strain MEC1, active compounds read low",0.973
same,normalized growth,"locus YBR160W, strain CDC28, active compounds read low",0.965
same,normalized growth,"locus YDL017W, strain CDC7, active compounds read low",0.969
same,normalized growth,"locus YDL028C, strain MPS1, active compounds read low",0.962
same,normalized growth,"locus YDL101C, strain DUN1, active compounds read low",0.969
same,normalized growth,"locus YDL108W, strain KIN28, active compounds read low",0.958
same,normalized growth,"locus YDL132W, strain cdc53, active compounds read low",0.949
same,normalized growth,"locus YDL214C, strain PRR2, active compounds read low",0.838
same,normalized growth,"locus YDR052C, strain DBF4, active compounds read low",0.976
same,normalized growth,"locus YDR054C, strain cdc34, active compounds read low",0.957
same,normalized growth,"locus YDR226W, strain ADK1, active compounds read low",0.964
same,normalized growth,"locus YDR477W, strain SNF1, active compounds read low",0.812
same,normalized growth,"locus YER123W, strain YCK3, active compounds read low",0.831
same,normalized growth,"locus YER133W, strain GLC7, active compounds read low",0.843
same,normalized growth,"locus YFL009W, strain cdc4, active compounds read low",0.955
same,normalized growth,"locus YFL029C, strain CAK1, active compounds read low",0.966
same,normalized growth,"locus YFR003C, strain YPI1, active compounds read low",0.967
same,normalized growth,"locus YFR019W, strain FAB1, active compounds read low",0.969
same,normalized growth,"locus YFR028C, strain CDC14, active compounds read low",0.955
same,normalized growth,"locus YGR040W, strain KSS1, active compounds read low",0.857
same,normalized growth,"locus YGR052W, strain FMP48, active compounds read low",0.782
same,normalized growth,"locus YGR092W, strain DBF2, active compounds read low",0.523
same,normalized growth,"locus YHR030C, strain SLT2, active compounds read low",0.489 (active)
same,normalized growth,"locus YHR079C, strain IRE1, active compounds read low",0.703
same,normalized growth,"locus YHR082C, strain KSP1, active compounds read low",0.845
same,normalized growth,"locus YHR205W, strain SCH9, active compounds read low",0.696
same,normalized growth,"locus YIL147C, strain SLN1, active compounds read low",0.964
same,normalized growth,"locus YJL095W, strain BCK1, active compounds read low",0.638
same,normalized growth,"locus YJL128C, strain PBS2, active compounds read low",0.918
same,normalized growth,"locus YJL157C, strain FAR1, active compounds read low",0.848
same,normalized growth,"locus YJR016C, strain ILV3, active compounds read low",0.974
same,normalized growth,"locus YJR066W, strain TOR1 (second series), active compounds read low",0.848
same,normalized growth,"locus YJR066W, strain TOR1, active compounds read low",0.636
same,normalized growth,"locus YKL048C, strain ELM1, active compounds read low",0.935
same,normalized growth,"locus YKL067W, strain YNK1, active compounds read low",0.808
same,normalized growth,"locus YKL101W, strain HSL1, active compounds read low",0.861
same,normalized growth,"locus YKL193C, strain SDS22, active compounds read low",0.962
same,normalized growth,"locus YKL203C, strain TOR2, active compounds read low",0.91
same,normalized growth,"locus YLR113W, strain HOG1, active compounds read low",0.746 (active)
same,normalized growth,"locus YLR133W, strain CKI1, active compounds read low",0.846
same,normalized growth,"locus YLR403W, strain SFP1, active compounds read low",0.772
same,normalized growth,"locus YML070W, strain DAK1, active compounds read low",0.888
same,normalized growth,"locus YMR001C, strain CDC5, active compounds read low",0.951
same,normalized growth,"locus YMR205C, strain PFK2 (second series), active compounds read low",0.843
same,normalized growth,"locus YMR277W, strain FCP1, active compounds read low",0.959
same,normalized growth,"locus YNL006W, strain LST8, active compounds read low",0.971
same,normalized growth,"locus YNL020C, strain ARK1, active compounds read low",0.82
same,normalized growth,"locus YNL161W, strain CBK1, active compounds read low",0.972
same,normalized growth,"locus YNL183C, strain NPR1, active compounds read low",0.72
same,normalized growth,"locus YNL207W, strain RIO2, active compounds read low",0.961
same,normalized growth,"locus YNL222W, strain SSU72, active compounds read low",0.962
same,normalized growth,"locus YNL307C, strain MCK1 (second series), active compounds read low",0.766
same,normalized growth,"locus YOL078W, strain AVO1, active compounds read low",0.963
same,normalized growth,"locus YOL136C, strain PFK27, active compounds read low",0.893
same,normalized growth,"locus YOR061W, strain CKA2, active compounds read low",0.824
same,normalized growth,"locus YOR119C, strain RIO1, active compounds read low",0.838
same,normalized growth,"locus YOR231W, strain MKK1, active compounds read low",0.766
same,normalized growth,"locus YOR329C, strain SCD5, active compounds read low",0.967
same,normalized growth,"locus YPL031C, strain PHO85, active compounds read low",0.827
same,normalized growth,"locus YPL153C, strain RAD53, active compounds read low",0.808
same,normalized growth,"locus YPL204W, strain HRR25, active compounds read low",0.801
same,normalized growth,"locus YPL209C, strain IPL1, active compounds read low",0.968
same,normalized growth,"locus YPL256C, strain CLN2, active compounds read low",0.794 (active)
same,normalized growth,"locus YPR025C, strain CCL1, active compounds read low",0.962
same,normalized growth,"locus YPR106W, strain ISR1, active compounds read low",0.957
same,normalized growth,"locus YPR111W, strain DBF20, active compounds read low",0.939
same,normalized growth,"strain NNK1, active compounds read low",0.97
same,normalized growth,"strain TSCII, active compounds read low",0.964
